Source: PubChem BioAssay (NCI)
About 79,000 compounds went through this panel and 15% of them were active in at least one assay; those are over-represented in the sample as a whole. Rule as the data show it: active = growth inhibition above about 70%; inactive = the rest.

What was measured:
[1] = NCI Yeast Anticancer Drug Screen. Data for the rad50 strain (AID 155);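 also: 0% = growth of vehicle-only cultures of the same strain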; conditions: S. cerevisiae rad50 strain growth inhibition; at 50.0 µM; active compounds read high
Summary of the method: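 Yeast carrying a defined DNA repair defect were exposed to test compounds, and growth was compared with vehicle-treated controls to give percent inhibition.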

[2] = NCI Yeast Anticancer Drug Screen. Data for the mec2-1 strain (AID 157); conditions: S. cerevisiae mec2-1 strain, at 50.0 µM, active compounds read high
Summary of the method: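 Strain: mec2-1 (DNA repair/cell cycle alteration). Compound exposure, then growth measured; inhibition expressed relative to vehicle.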

[3] = NCI Yeast Anticancer Drug Screen. Data for the sgs1 mgt1 strain (AID 161);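 also: 0% = growth of cultures given vehicle only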; conditions: S. cerevisiae sgs1 mgt1 strain, at 50.0 µM, active compounds read high
Summary of the method: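 Mutant yeast exposed to compound; growth scored against vehicle-only wells.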

[4] = NCI Yeast Anticancer Drug Screen. Data for the cln2 rad14 strain (AID 165);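 also: 0% = growth equal to vehicle treated cultures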; conditions: S. cerevisiae cln2 rad14 strain, at 50.0 µM, active compounds read high
Summary of the method: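 Compounds are applied to the cln2 rad14 yeast strain, and growth is then compared with that of vehicle-treated cultures to give inhibition.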

[5] = NCI Yeast Anticancer Drug Screen. Data for the bub3 strain (AID 167); conditions: S. cerevisiae bub3 mutant strain, at 50.0 µM, active compounds read high
Summary of the method: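 Compounds were applied to a genetically altered yeast strain carrying a cell-cycle control defect. Growth inhibition was scored against vehicle-treated controls.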

[6] = NCI Yeast Anticancer Drug Screen. Data for the mlh1 rad18 strain (AID 175); conditions: S. cerevisiae mlh1 rad18 strain growth inhibition; at 50.0 µM; active compounds read high
Summary of the method: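 Read-out is yeast growth inhibition, calculated against vehicle-only controls. The compound was applied to a strain engineered with DNA damage repair alterations.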

Measured: growth inhibition

c1ccc2sc(-c3nc4ccccc4s3)nc2c1
inactive: [1] 26.3% | [2] 11.7% | [3] 5.55% | [4] -21.7% | [5] 8.3% | [6] 12.4%

CCCCCCCCCCCCCC(=O)OCC(=O)c1ccc(-c2ccccc2)cc1
inactive: [1] 23.1% | [2] 4.2% | [3] 32.5% | [4] 29.9% | [5] 11.4% | [6] 27.8%

O=c1c2c(ccc3ccccc32)oc2ccc3ccccc3c12
inactive: [1] 15% | [2] 1.45% | [3] -5.45% | [4] -45.1% | [5] -7.65% | [6] 16.4%

CC(=O)OC1C=CC(OC(C)=O)C2C1[C@H]1C3C=CC=CC3[C@@H]2S1=O (stereo partly specified)
inactive: [1] -36.8% | [2] -35.8% | [3] -17.2% | [4] -6.5% | [5] 6.25% | [6] -27.1%

C/C=C(\C)C(=O)N1c2ccccc2CC1c1c(C)[nH]c2ccccc12 (stereo unspecified)
inactive: [1] 29.1% | [2] 3.65% | [3] 21.2% | [4] 19.9% | [5] 23.8% | [6] 11.1%

CNC(=O)c1n[nH]c(=S)[nH]c1=O
inactive: [1] -7.4% | [2] -4.9% | [3] 0.8% | [4] -52.8% | [5] -6.7% | [6] -7.5%

CCCCOCC(=O)NC1CCCCC1
inactive: [1] 29.9% | [2] -30.4% | [3] -39.4% | [4] -10.2% | [5] -24.1% | [6] 33.6%

COc1cc2cnc(-c3ccncc3)c(O)c2cc1OC
inactive: [1] 30.9% | [2] 40.6% | [3] 37.2% | [4] 1.9% | [5] 36.2% | [6] 28.6%

Cc1ccc(NC(=O)COc2cc(Cl)c(Cl)cc2Cl)cc1[N+](=O)[O-]
inactive: [1] -8.55% | [2] -9.1% | [3] -6.6% | [4] 10.2% | [5] 0.1% | [6] 0.4%

Clc1ccc(Nc2nc3ccccc3nc2-c2cccs2)cc1Cl
inactive: [1] -13.4% | [2] 4.55% | [3] 1.2% | [4] -7.5% | [5] -3.05% | [6] -2.1%

Cn1ncc2c(=S)nc[nH]c21
inactive: [1] -15.2% | [2] -4.9% | [3] -2.5% | [4] -18.2% | [5] 2.65% | [6] -13.8%

CN(C(=O)CCCO)c1cc([N+](=O)[O-])ccc1OCc1ccccc1
inactive: [1] 7.6% | [2] 2.8% | [3] -1.2% | [4] -0.8% | [5] 0.7% | [6] -0.75%

Cc1ccc(C(=O)C2CC2c2ccccc2)cc1 (stereo unspecified)
inactive: [1] 6.05% | [2] -1.9% | [3] -13.7% | [4] -38% | [5] -0.95% | [6] -7%

CC(C)CC(NS(=O)(=O)Cc1ccccc1)C(=O)NN (stereo unspecified)
inactive: [1] -26.9% | [2] -13.6% | [3] -3.85% | [4] 11.2% | [5] 7.5% | [6] -22.1%

c1ccc2c(c1)NC(SSC1Nc3ccccc3S1)S2 (stereo unspecified)
inactive: [1] -2.4% | [2] -21.1% | [3] -2.65% | [4] -0.55% | [5] -11.1% | [6] 1.65%

COC1=CC(=C(C#N)C(=Nc2ccccc2)SC)C=C(OC)C1=O
inactive: [1] 34.1% | [2] 19.1% | [3] 48.9% | [4] 15.3% | [5] 20.6% | [6] 43.6%

Cn1c(=O)c2c(nc(Br)n2CC(=O)CF)n(C)c1=O
inactive: [1] 13.2% | [2] 10.8% | [3] -3.75% | [4] -24.4% | [5] 8% | [6] 20.4%

CCOC(=O)CCCc1ccccc1
inactive: [1] -13.2% | [2] -32.5% | [3] -2.65% | [4] 32.2% | [5] 4.05% | [6] -2.25%

COC(=O)CCC(=O)Nc1cc(Cl)c(Cl)cc1Cl
inactive: [1] -14.1% | [2] 8.15% | [3] 6.55% | [4] 1.15% | [5] 9.3% | [6] -7.4%

C/C(=N/NC(N)=O)C1=CCCC1
inactive: [1] 2.9% | [2] -2.05% | [3] -6.6% | [4] 11% | [5] 7.55% | [6] -9.1%

Cc1c(O)c2cccc(-c3ccccc3)c2oc1=O
inactive: [1] 5.8% | [2] 17.5% | [3] 11.1% | [4] -6.3% | [5] -4.8% | [6] 17.6%
